Screening results: PubChem, National Center for Advancing Translational Sciences (NCATS)
Pf Dd2 inh – blocks in vitro growth of P. falciparum Dd2; Potency, µM (doses to about 28.9 µM), most hits filed as inhibitors; actives 4.3% (n = 120,000); AID 1347417; P. falciparum Dd2 growth, SYBR Green, 72 h; active = well fitted inhibition curve with a large enough effect; note: nearly all actives have a fitted effect of over 65% in size
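Readout: SYBR Green fluorescence, 485 nm excitation, 535 nm emission, after ~16 h lysis at 37C. Before that, Dd2-infected red cells (2.5% hematocrit) grew 72 h with compound, 29 uM top final concentration.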
Each line names hits and unclear results; the compound was inactive in the other large screens. The sample as a whole holds a higher share of hits than the screen did.

O=C(O)c1cc2c(s1)CN(C1CCCC1)C2	none
COc1ccc(CCNc2nc3c(c(=O)n(C)c(=O)n3C)n2Cc2ccccc2Cl)cc1OC	none
Cc1ccc(CN2C(=O)[C@@H]3C[C@@H](O)CN3C3(CN(CCC(C)C)C3)C2=O)o1	Pf Dd2 inh 11µM
N#Cc1cccc(C(=O)Nc2ccc([C@@H](O)[C@H]3COCC(=O)N3Cc3ccc(F)cc3)cc2)c1	none
O=C(Nc1cc(-c2nc3cc(Cl)ccc3o2)ccc1Cl)c1cc([N+](=O)[O-])ccc1N1CCOCC1	none
Cc1ccc(CN2CCCN(S(C)(=O)=O)C(c3ccccc3)CC(=O)NCC2)s1 (stereo not given)	none
COc1cccc(C(=O)N2CCC(N3C[C@H](O)C[C@H]3C(=O)N3CCN(c4ncccn4)CC3)CC2)c1	none
CC(=O)NC1(C)CCN(Cc2ccc(-c3ccccc3Oc3ccccc3)cc2)C1 (stereo not given)	Pf Dd2 inh 7.1µM
Cc1ccc(C)c(NC(=O)N2CCCC(Cn3cnc4cccnc43)C2)c1 (stereo not given)	none
Cc1ccsc1CN1CCCCCCNC(=O)[C@@H]2CCC[C@@H]21	Pf Dd2 inh 8.9µM
COc1ccc(CCNC(=O)c2ccc3c(c2)N(Cc2ccccc2Cl)C(=O)c2ccccc2S3)cc1OC	Pf Dd2 inh 11µM
CCc1ccc(C(=O)N2CCC(OC3CCN(C)CC3)CC2)cc1	none
C[C@@H]1C(=O)O[C@H]2[C@H]1CC[C@@]1(C)Cc3sc(NS(=O)(=O)c4ccc(F)c(Cl)c4)nc3[C@@H](C)[C@H]21	none
CN(Cc1ccccc1)C(=O)c1cc(-c2ccncc2)cn1C	none
O=C1CCCN1CC(=O)N1CCCC(Nc2ccccc2)C1 (stereo not given)	none
COc1cc(OC)c(N(C)C(=O)CSc2c3c(nc4ccc(Cl)cc24)CCCC3)cc1Cl	Pf Dd2 inh 11µM
CC1=C[C@@H](CNS(=O)(=O)c2ccccc2)[C@H](C(C)C)C[C@H]1CC(=O)NCCN(C)C	none
Cc1ccc(NC(=O)N(Cc2ccc3c(c2)OCO3)C2CCN(Cc3ccccc3)CC2)cc1Cl	Pf Dd2 inh 10µM
CCOc1ccccc1N1CC(c2nc3ccccc3n2CCOc2ccc(C(C)(C)C)cc2)CC1=O (stereo not given)	none
Cc1nnc(NC(=O)NC2CCN(Cc3ccccc3)CC2)s1	none
Cc1noc(C)c1C(=O)N1CCC2(CC1)CN([S+](=O)([O-])c1ccccc1)CCO2	none
COc1ccc(-c2cc3ncc(C(=O)c4cc([N+](=O)[O-])ccc4O)cn3n2)cc1	none
COCCS(=O)(=O)c1ncc(CN(C)C(C)c2ccon2)n1Cc1ccccc1 (stereo not given)	none
CC(C)c1ccc(N2C(=O)CSC23C(=O)N(Cc2ccccc2)c2ccccc23)cc1 (stereo not given)	none
CC(C)c1ccc(NC(=O)CSC2=Nc3ccccc3C3=NC(CC(=O)NCc4cccs4)C(=O)N23)cc1 (stereo not given)	none
CCCCn1cc(S(=O)(=O)c2ccc(OC)cc2)c(=O)c2cc(F)c(N3CCOCC3)cc21	Pf Dd2 inh 11.2µM
CC1=C[C@@H](CNCc2ccco2)[C@H](C(C)C)C[C@H]1Cc1nnc(C(C)(C)C)o1	Pf Dd2 inh 12.6µM
Cn1ncc(N2CCC(CNC(=O)c3cn(CCN)nn3)C2)cc1=O (stereo not given)	none
Clc1ccc(C2Cn3nnc(-c4noc(-c5ccc6c(c5)OCO6)n4)c3CO2)cc1 (stereo not given)	none
CN1CC(=O)N(c2ccc(Cl)cc2)Cc2c(NCc3cccs3)ncnc21	none
COc1cc(C(=O)N2CCc3c([nH]c4ccccc34)C2c2ccc(F)cc2)cc(OC)c1OC (stereo not given)	Pf Dd2 inh 4.47µM
CCOC(=O)c1c(-c2ccc(OC)c(OC)c2)csc1NC(=O)c1ccc(F)cc1	none
COc1ccc(S(=O)(=O)c2c(C(=O)c3ccc(C)c(C)c3)cnc3ccc(F)cc23)cc1	none
CCNC(=O)NC[C@@H]1C=C(C)[C@H](CC(=O)NCCN2CCOCC2)C[C@H]1C(C)C	none
CCOC(=O)c1ccc(NC(=O)CSc2nc3c(c(=O)[nH]2)CN(Cc2ccccc2)CC3)cc1	none
CCN1CCC(N(Cc2cccc(OC)c2)C(=O)Nc2ccc(C)cc2Cl)CC1	none
CCOc1cc(-c2ccc(OC(=O)c3ccccc3Cl)c(OC)c2)cc(=O)c2c(C)oc(C)c12	none
CCN(C(=O)c1sc2nc3n(c(=O)c2c1C)CCCCC3)c1ccc(OC)cc1	none
CC1=C[C@@H](CNc2ccccn2)[C@H](C(C)C)C[C@H]1Cc1nnc(-c2cncn2C)o1	Pf Dd2 inh 5.6µM
O=C(c1cccc(F)c1)N1CCC(Cc2nc(-c3ccccc3)no2)CC1	none
CC1=C(c2ccc(C)c(C)c2)S(=O)(=O)N=C1N1CCC(C(=O)NCc2ccccc2C)CC1	none
CNC(=O)C1(N2CCC[C@H]2C(=O)NC(C)(C)C)COC1	none
COc1ccc(NC(=O)[C@@H]2C[C@@H](c3ccc(F)cc3)N([S+](=O)([O-])c3ccccc3)C2)cn1	none
CCN(CC)CC[C@H]1CN(C(=O)c2ccc(OC)cc2)CC[C@H]1CC(=O)O	none
CC1=C(C(=O)OC(C)C)C(c2cccs2)N2C(CC(=O)NC3CC3)=CSC2=N1 (stereo not given)	none
COc1ccc(-n2nc(C3CCN(Cc4ccc(F)cc4)CC3)[nH]c2=O)cc1	none
CCOCCCNC(=O)c1c(OCC)cc(=O)n2c1CCCCC2	none
